Measurements reported in PubChem BioAssay AID1789 (The Scripps Research Institute Molecular Screening Center, 2009).
The whole screen tested about 290,000 compounds, of which about 2,700 (0.93%) were called active. The list comes from a sample in which actives are over-represented; it also holds similar structures and randomly drawn compounds. Values without a mark were called inactive.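 Rule for the calls: active = inhibition above the screen-wide mean plus 3 SD, computed separately per campaign (cut at about 16% in these data); inactive = the rest.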

Tested on: Heat shock protein HSP 90 (rabbit reticulocyte lysate; luciferase refolding)
Assay: inhibitors of HSP90 chaperone activity – cell lysate, luminescence, primary screen (AID 1789);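 note: 0% = DMSO wells and 100% = 60 µM geldanamycin wells; inhibitors lower the luminescence because luciferase stays unfolded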
Conditions: 3 h, at 5.6 µM, hits give high values

For `Cc1ccc2nc(/C(C#N)=C\c3ccc(OC(=O)c4cccs4)cc3)[nH]c2c1`, the inhibition was 30.5% (active).
With `O=c1oc(/C=C/c2ccccc2)nc2ccccc12` the inhibition was 21% (active).
`Cc1nc(-c2ccc(NC(=O)c3cccs3)cc2)cs1` was tested, and the inhibition was 27.1% (active).
`Clc1cccc(N=C2NN=C(c3ccc4c(c3)OCCO4)CS2)c1` was tested, and the inhibition was 38.8% (active).
With `CCOc1c(Br)cc(/C=C2\C(=O)N(CCC#N)N=C2C)cc1OC` the inhibition was 32.1% (active).
With `COc1ccc(CNC(=O)/C(C#N)=C/c2cccc(OC)c2OC)cc1` the inhibition was 31.1% (active).
For `CC1Cn2c(nnc2-c2cccs2)S1` (stereo not drawn), the inhibition was 27.3% (active).
In the case of `CCOc1ccc(OCc2ccc(C(=O)Nc3cccc(C)n3)o2)cc1`, the inhibition is reported as 16.8% (active).
`CCOc1ccc(OCc2ccc(C(=O)N(C)c3ccccc3)o2)cc1` was tested, and the inhibition was 23% (active).
For `COc1ccc(NC(=S)N2N=CCC2c2ccccc2)cc1` (stereo not drawn), the inhibition was 16.8% (active).
For `CCOC(=O)C1=C(c2ccc(OC)cc2)C(=O)c2ccccc2C1=O`, the inhibition was 87.2% (active).
For `CCOc1ccc(N/C=C/C(=O)c2ccccc2)cc1`, the inhibition was 51% (active).
With `COc1ccc(C(=O)/C=C/Nc2ccccn2)cc1` the inhibition was 65.4% (active).
In the case of `COc1ccc(-c2nc(-c3ccccc3)no2)c(OC)c1`, the inhibition is reported as 44.3% (active).
`O=c1oc2ccccc2cc1-c1cn(-c2ccccc2)c(=S)[nH]1` was tested, and the inhibition was 65.7% (active).
`Cc1cccc(CCNC(=O)Cn2ncc3c([nH]c4ccc(C)cc43)c2=O)c1` was tested, and the inhibition was 20.9% (active).
For `CCOc1ccc(OCc2cccc(C(=O)N(CC)CC)c2)cc1`, the inhibition was 19.7% (active).
For `N#C/C=C\Oc1ccc(Cl)cc1N`, the inhibition was 19.9% (active).
`CCCCC(=O)Nc1nc(C)c(-c2csc(Nc3ccc(Cl)cc3)n2)s1` was tested, and the inhibition was 16.9% (active).
`Cc1nc(NC(=O)c2cccc(Cl)c2)sc1-c1csc(Nc2cccc(Cl)c2)n1` was tested, and the inhibition was 67.3% (active).
In the case of `Cc1ccc(Nc2nc(-c3sc(NC(=O)c4ccccc4)nc3C)cs2)cc1`, the inhibition is reported as 48.7% (active).

First: COc1cc(/C=C(\C#N)c2nc3ccccc3[nH]2)ccc1O
Second: COc1ccccc1Cc1nc(-c2ccc(C)cc2)no1
The inhibition of the first is lower: -1.74% for the first, 3.61% for the second.

First: CCOC(=O)CSc1nc2ccc(C)cc2[nH]1
Second: COc1ccc(C)cc1NC(=O)CNCc1cccs1
The inhibition of the first is lower: 1.44% for the first, 9.78% for the second.

Compared with `CCn1c(CC(=O)Nc2ccccc2C)nnc1SCC(=O)NC1=NCCS1`, `CCSc1nnc(SCC(=O)NNC(=O)c2ccccc2F)s1` is lower in inhibition: 3.37% for the first, -3.94% for the second.

Compared with `O=c1oc(-c2ccccc2NS(=O)(=O)c2ccc(Cl)cc2)nc2ccccc12`, `C[n+]1cc(-c2ccccc2)oc1-c1ccccc1` is lower in inhibition: 0.82% for the first, 0.81% for the second.

Compared with `S=c1[nH]nc(/C=C/c2ccccc2)o1`, `S=c1[nH]c(-c2cccs2)cn1-c1ccccc1` is higher in inhibition: -3.77% for the first, 8.66% for the second.

Going from `Cc1ccc(-c2nnc(-c3ccc(NC(=O)c4cccs4)cc3)o2)cc1` to `O=C(Nc1ccccc1)c1ccc(NC(=O)c2cccs2)cc1`, the inhibition rises from -1.94% to 1.79%.

Compared with `Cc1ccc(-c2noc(CNC(=O)c3ccoc3C)n2)cc1`, `Cc1ccc(-c2csc(NNC(=O)c3ccccc3)n2)cc1` is lower in inhibition: 4.35% for the first, 0.18% for the second.

Going from `COc1ccccc1CNC(=O)[C@@H]1CCCN1C(=O)[C@@H]1Cc2ccccc2CN1C(=O)OC(C)(C)C` to `COc1ccc(C(=O)NC2CCN(C(=S)Nc3ccccc3)CC2)cc1`, the inhibition rises from 0.82% to 3.9%.

Going from `Cc1cccc(N=C2NN=C(c3c[nH]c4ccccc34)CS2)c1` to `c1ccc(CN2CCC(N=C3NN=C(c4ccc5c(c4)OCCO5)CS3)CC2)cc1`, the inhibition rises from 8.26% to 13.2%.

Going from `COC(CNC(=O)c1ccc2c(c1)ncn2-c1cc(C)cc(C)c1)OC` to `CCCn1nc(NC(=O)C(C)C)c2cc3cc(OC)ccc3nc21`, the inhibition falls from -2.44% to -7.87%.

Compared with `O=C(OCCN=C1NS(=O)(=O)c2ccccc21)c1cccc([N+](=O)[O-])c1`, `Cc1cccc(NC(=O)c2ccc(COc3ccccc3[N+](=O)[O-])o2)n1` is lower in inhibition: -0.96% for the first, -1.06% for the second.

First: C=CCOc1c(Br)cc(/C=N\n2nnnc2N)cc1OC
Second: COc1cc(/C=C2/C(=O)NN(c3cccc(Cl)c3)C2=O)cc(Br)c1O
The inhibition of the first is higher: 6.06% for the first, 4.77% for the second.

Going from `COc1ccc(-n2ncc3c2CC(C)(C)CC3NC(=O)CCc2c(C)nn(C)c2C)cc1` (stereo not drawn) to `COc1ccc(CNC(=O)CCn2cccc2)cc1`, the inhibition rises from -4.92% to 3.81%.

Going from `Cc1n[nH]c(C)c1S(=O)(=O)N1CCCC(C(=O)Nc2ccc(Br)cc2)C1` (stereo not drawn) to `CC(C)c1ccc(NC(=O)C2CCCN(S(=O)(=O)c3cccnc3)C2)cc1` (stereo not drawn), the inhibition falls from -0.76% to -1.95%.

Going from `COc1ccc(NC(=O)/C(C#N)=C\c2cc(OC)c(OCc3ccc(C(=O)O)cc3)cc2Br)cc1` to `Cc1cccc(NC(=O)Nc2ccc(OCc3ccccc3)cc2)n1`, the inhibition falls from -2.4% to -4.5%.

Compared with `Cc1cc(=O)oc2c1ccc1ccccc12`, `CC(=O)c1ccc(NC(=O)Cn2c(=O)oc3ccccc32)cc1` is lower in inhibition: -1.23% for the first, -5.66% for the second.

First: Cc1ccccc1C1CC(c2cccs2)=NN1S(C)(=O)=O (stereo not drawn)
Second: CCOC(=O)c1c(C)[nH]c2c1-c1ccccc1C(=O)C2=O
The inhibition of the first is higher: -0.31% for the first, -1.61% for the second.

Going from `Cn1c(SCC(=O)N2CCCC2)nnc1-c1cccs1` to `COc1ccc(OCc2cccc(C(=O)N3CCCC3)c2)cc1`, the inhibition rises from -5.69% to 12.3%.

Going from `O=C(O)CCC(=O)Nc1ccc(OCC2CCCO2)cc1` (stereo not drawn) to `NC(=O)c1ccc(NC(=O)COC(=O)c2c3c(nc4ccccc24)/C(=C\c2ccc4c(c2)OCO4)CCC3)cc1`, the inhibition falls from 1.1% to -5.16%.

First: COC(=O)c1ccc(COc2ccc(C#N)cc2)o1
Second: O=C(NCCc1ccccn1)c1ccc(COc2ccccc2)o1
The inhibition of the first is lower: -2.93% for the first, 9% for the second.

Going from `Cc1ccc(NC(=S)N(CCCN2CCCC2)Cc2cccn2Cc2ccc(Cl)cc2)cc1` to `Cc1ccc2[nH]c3c(=O)n(CC(=O)NCCc4ccc(Cl)cc4)ncc3c2c1`, the inhibition falls from 2.82% to -1.14%.

Compared with `COc1ccc(C(=S)Nc2ccccc2)cc1`, `COc1ccc(Sc2nc(-c3ccccc3)ncc2OC)cc1` is lower in inhibition: -0.81% for the first, -2.08% for the second.

First: CCOC(=O)c1c(-c2ccc(C)cc2)csc1/N=C(\C)C1=C(O)c2ccccc2C1=O
Second: CC(C)c1cc(C(N)=O)c(NC(=O)c2cccc(COc3ccc(Br)cc3)c2)s1
The inhibition of the first is lower: -2.27% for the first, 6% for the second.

Compared with `COC(=O)C1(C)CC1(c1ccccc1)c1ccccc1` (stereo not drawn), `O=C(/C=C\NCC(=O)c1ccccc1)c1ccccc1` is higher in inhibition: 1.72% for the first, 2.9% for the second.

Compared with `CCOc1cc2ccccc2cc1C(=O)Nc1ccccn1`, `CC(NCC(=O)Nc1cc(Cl)cc(Cl)c1)c1ccccc1` (stereo not drawn) is higher in inhibition: -0.82% for the first, 10.2% for the second.

First: Cc1cc(N/C=C\C(=O)c2ccc(Cl)c(Cl)c2)no1
Second: CCOc1ccc(N/C=C/C(=O)c2cc(OC)c(OC)c(OC)c2)cc1
The inhibition of the first is lower: -0.49% for the first, -0.12% for the second.

First: COc1cc2c(cc1OC)C(c1cccc([N+](=O)[O-])c1)=NCC2
Second: C=Cn1cc[n+](CC(=O)c2ccc(OC)c(OC)c2)c1
The inhibition of the first is lower: -2.48% for the first, 9.58% for the second.

Going from `CCCCN(C)CCNC(=O)C1CCCN(S(=O)(=O)c2cccc3nsnc23)C1` (stereo not drawn) to `CC1CC(C)CN(CCCNC(=O)Cn2ncc3c([nH]c4ccccc43)c2=O)C1` (stereo not drawn), the inhibition rises from -6.58% to 2.52%.

Going from `COc1ccc(N=Nc2c(-c3ccc(OC)cc3)[nH]oc2=O)cc1` to `COc1ccc(-c2cn(-c3ccc(OC)cc3)c(=S)[nH]2)cc1`, the inhibition rises from 0.28% to 0.9%.

Going from `COC(=O)c1cccnc1NC(=S)NC(C)C` to `CCC(=O)Nc1nc(C)c(C(=O)Nc2cccc(Cl)c2)s1`, the inhibition rises from -2.4% to -0.01%.

First: CC(C)Sc1ncnc2c1cnn2-c1ccccc1
Second: O=C(C1CCC1)N1CCN(c2ccccc2)CC1
The inhibition of the first is lower: -2.09% for the first, -0.73% for the second.

Going from `COc1cc(NC(=O)CSc2ccc(-c3cccnc3)nn2)cc(OC)c1` to `CCCCCCC(=O)Nc1nc(C)c(-c2csc(Nc3cccc(OC)c3)n2)s1`, the inhibition rises from -0.99% to 0.02%.

Going from `O=C(CCCC(=O)N1CCN(c2cccc(Cl)c2)CC1)c1ccccc1` to `COc1ccc(N2CCN(C(=O)c3ccccc3NC(=O)C3=C(C)OCCS3)CC2)cc1`, the inhibition rises from -3.4% to -2.69%.

Compared with `Cc1ccc(S(=O)(=O)N(CCCN(C)C)Cc2ccc3c(c2)OCO3)cc1`, `Cc1cccc(N(C)C(=O)CN2C(=O)COc3ccc(S(=O)(=O)N4CCCCCC4)cc32)c1` is higher in inhibition: -1.45% for the first, 2.46% for the second.

Compared with `CCCCCN(C(=O)CCC(=O)OCC(=O)NCc1ccc(OC)cc1)c1c(N)n(CCCC)c(=O)[nH]c1=O`, `CCCCCCC(=O)Nc1nc(C)c(-c2csc(Nc3cc(Cl)ccc3OC)n2)s1` is higher in inhibition: -5.78% for the first, 4.86% for the second.

First: COc1cc(C(=O)N2CCN(C)CC2)cc(OC)c1OC
Second: CCOC(=O)N1CCN(C(=O)COCc2cc(-c3ccc4c(c3)OCO4)on2)CC1
The inhibition of the first is higher: -1.01% for the first, -2.54% for the second.

Going from `Cc1ccc2c(C)c(C(=O)N(C)CCC3CCCCO3)oc2c1C` (stereo not drawn) to `COc1ccc(Cl)cc1C(=O)NCC#N`, the inhibition falls from -5.53% to -11.2%.

Going from `Cc1nc2ccccc2nc(C)c1=NOCc1ccc(Cl)cc1Cl` to `C=CCCC(=O)Nc1nc(C)c(-c2csc(Nc3ccc(Cl)cc3)n2)s1`, the inhibition rises from -1.08% to 6.06%.

Work on `CC(=O)Nc1nc(C)c(-c2csc(Nc3ccc(S(N)(=O)=O)cc3)n2)s1` yielded an inhibition of -0.54%.
